Screening results: PubChem BioAssay, National Center for Advancing Translational Sciences (NCATS)
In the library only some 9.2% were active in any assay of this set; here they are far more common.
SMN2 splice enh: increases expression of the SMN2 splice variant. Potency, µM (doses to about 46.1 µM), for inactives: at the top dose activity change, positive = activation, actives largely listed as activators. HEK293 SMN2-luciferase splicing reporter, luminescence, 30-36 h. hit rate 2.8% among 210,000; also: % of control where 0% means no effect; nearly all actives have a fitted effect of over 55% in size
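HEK293 cells carry an SMN2 minigene-luciferase reporter in which exon 7 inclusion puts luciferase in frame. Cells were seeded at 2000 cells/well, attached for 10-12 hours, then exposed to compounds for 30-36 hours at 37C before ONE-Glo luminescence.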
ELG1 DNA repair: inhibitors of ELG1-dependent DNA repair in HEK293T cells. HEK293T ELG1-luciferase reporter, luminescence, 16 h; DNA damage induced by 5-fluorouridine. Potency, µM (series often up to 46.1 µM), inactives show at the highest dose activity change, negative = inhibition, actives largely listed as inhibitors. hit rate 2.3% among 330,000; also: % is scaled to controls: 0 for no effect and ±100 for the full control effect; nearly all actives have a fitted effect of over 55% in size
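Reporter activity after DNA damage by 5-fluorouridine is monitored. Compound-treated cells incubate 16 hr at 37 °C, then ONE-Glo is added for 30 min before luminescence reading.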
NPC1 promoter act: NPC1 promoter activation | Huh7 NPC1 promoter luciferase reporter, 24 h | AID 485313 | hit rate 2.4% among 320,000 | Potency, µM (series often up to 9.22 µM), without a hit: at the top dose activation, usual class: activators; also: % of control where 0% means no effect; nearly all actives have a fitted effect of over 60% in size
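Stable NPC1-promoter luciferase Huh7 line; cpd (DMSO) 24 h, 37 °C, 5% CO2; Amplite luciferase reagent 10 min RT; luminescence readout. qHTS format.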
FLuc modulator: counter-screen for miR-21 project: firefly luciferase inhibitors or activators; P08659; purified FLuc, Km substrates, luminescence inhibition; Potency, µM (highest dose often 57.5 µM), without a hit: at the top dose activity change, negative = inhibition, actives largely listed as inhibitors; hit rate 6.9% among 360,000; AID 588342;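 also: plate controls were vehicle for no effect and reference inhibitor for full effect; nearly all actives have a fitted effect of over 55% in size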
Target sequence (P08659 whole entry, looked up): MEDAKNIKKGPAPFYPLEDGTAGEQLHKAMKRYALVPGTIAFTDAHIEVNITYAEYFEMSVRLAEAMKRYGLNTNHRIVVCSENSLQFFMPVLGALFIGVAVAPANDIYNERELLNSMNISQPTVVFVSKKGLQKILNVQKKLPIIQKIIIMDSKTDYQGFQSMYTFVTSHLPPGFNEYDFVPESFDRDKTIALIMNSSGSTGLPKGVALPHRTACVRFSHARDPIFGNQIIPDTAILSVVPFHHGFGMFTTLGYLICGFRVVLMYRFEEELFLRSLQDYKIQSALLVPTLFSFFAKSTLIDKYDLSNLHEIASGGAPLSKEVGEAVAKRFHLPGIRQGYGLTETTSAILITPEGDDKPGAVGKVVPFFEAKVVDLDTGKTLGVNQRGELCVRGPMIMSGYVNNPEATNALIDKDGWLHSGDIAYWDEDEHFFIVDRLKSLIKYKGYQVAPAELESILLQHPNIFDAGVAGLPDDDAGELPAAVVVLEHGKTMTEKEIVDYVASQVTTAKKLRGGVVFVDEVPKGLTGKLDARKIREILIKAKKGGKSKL
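Purified P. pyralis luciferase, 10 nM final, with Km-level 10 uM D-luciferin and 10 uM ATP in 50 mM Tris acetate pH 7.5, 10 mM Mg acetate, 0.01% Tween-20, 0.05% BSA; 6-point qHTS titration about 60 µM downward; luminescence read.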
Rab9 promoter act: Rab9 promoter activation. AID 485297. Huh7 Rab9 promoter-luciferase reporter, luminescence, 24 h. Potency, µM (doses to about 9.22 µM), for inactives: at the top dose activation, negative = inhibition, most hits filed as activators. hit rate 2.8% among 320,000; also: % of control where 0% means no effect; nearly all actives have a fitted effect of over 60% in size
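Quantitative HTS format; Huh7 Rab9-luciferase reporter cells (1500/well) receive compound 2 h post-plating, incubate 24 h at 37 °C, then get luciferase reagent for 10 min before luminescence reading.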
ELG1 genotoxic: induces genotoxicity in HEK293T cells with luciferase-tagged ELG1. HEK293T ELG1-luciferase reporter, luminescence, 16 h. Potency, µM (highest dose often 46 µM), inactives show top-dose activity change, positive = activation, hits mostly activators. hit rate 1.3% among 330,000. AID 504466; also: % of control where 0% means no effect; nearly all actives have a fitted effect of over 60% in size
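16 hr compound incubation (37 °C, 5% CO2) of HEK293T cells carrying luciferase-tagged ELG1; luciferase then measured by ONE-Glo luminescence after 30 min at RT.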
Starred values were filed as active, the others as inactive; ? = inconclusive; . = not tested or not shown. Calls follow the shape of the dose curve; as a rule, active = well fitted curve in the direction sought with a large enough effect; inconclusive = small, poorly fitted or top-dose-only effect, or another doubt; inactive = no such curve, though single readings can be large; an effect the other way counts as inactive or inconclusive. Potency is read from the fitted curve at half-maximal effect.

SMILES	SMN2 splice enh	ELG1 DNA repair	NPC1 promoter act	FLuc modulator	Rab9 promoter act	ELG1 genotoxic
CCc1ccc(NC(=O)c2cc(CN3CCOCC3)on2)cc1	.	.	.	-5%	.	.
Cc1ccc(-n2ncc3c(N(C)Cc4ccccc4)ncnc32)cc1	.	.	.	0.67µM*	.	.
O=C(Nc1ccc(CN2CCOCC2)cc1)c1cc2ccccn2n1	?	?	0.32µM*	1.2µM*	0.45µM*	?
Cc1cc(C)nc(N/N=C/C(Cl)=C/c2ccccc2)n1	-8%	?	?	13µM*	?	?
O=C(Nc1ccc(CN2CCOCC2)cc1)c1ccc(-c2cccc(Cl)c2)o1	-79%	?	-4%	17µM*	.	-16%
C=CCc1cc(C=O)cc(OCC)c1O	.	4%	0%	?	-4%	1%
CCc1noc(C)c1C(=O)N(C)CC(=O)Nc1cccc(OC)c1	.	-2%	2%	6%	-2%	0%
O=C(O)C(CC1CCCCC1)N1CCS(=O)(=O)CC1 (stereo not given)	1%	4%	-3%	1%	3%	2%
Clc1ccc(-n2ncc3c(NCCN4CCOCC4)ncnc32)cc1	-47%	?	29%	6.7µM*	5%	3.7µM*
Brc1ccc2c(c1)OCCOCCOc1cc(Br)ccc1OCCOCCOCCO2	-29%	21µM*	-14%	2%	-28%	-51%
CC(=O)Nc1ccc(-c2csc(NNC(=O)c3ccc(C)cc3)n2)cc1	-17%	-20%	-4%	2%	-3%	-6%
CCC(CC)C(=O)N1c2ccccc2C(C)(c2ccccc2)CC1(C)C (stereo not given)	-20%	.	.	-2%	.	.
COc1ccccc1CCC(=O)N1CCN(S(=O)(=O)c2cc(C(F)(F)F)ccc2Cl)CC1	.	?	0%	3%	3%	-5%
COc1cc(NC(=O)C2CCCCC2)c2ncccc2c1	-6%	14%	6%	15µM*	16%	2%
O=C(CCl)N1CCN(S(=O)(=O)c2ccc3c(c2)OCCCO3)CC1	.	18µM*	-5%	3%	-33%	6%
CN(CC(O)CON=C1c2ccccc2-c2ccccc21)S(=O)(=O)c1ccc(Br)cc1 (stereo not given)	-15%	21µM*	0%	-3%	0%	-12%
NNC1=N[C@H]2CS(=O)(=O)C[C@H]2S1	0%	10%	-3%	0%	-5%	1%
COc1ccc(C(=O)CN2C(=O)NC3(CCc4ccccc43)C2=O)cc1 (stereo not given)	.	-10%	-3%	5%	7%	-1%
COc1cc(/C=N/NC(=O)c2ccc3c(c2)OCCO3)cc(Br)c1O	.	?	2%	11µM*	15%	14%
COC(=O)c1cc(OC)c(OC)c(OC)c1NC(=O)c1cc(=O)n(C)c(=O)n1C	1%	.	.	-6%	.	.
O=C(CN1C2CCCC1CC(NC(=O)C1CCCCC1)C2)Nc1ccccc1C(F)(F)F (stereo not given)	.	15µM*	-7%	2%	1%	-15%
COc1ccc(Cn2cccc(NC(=O)Nc3ccc(F)cc3)c2=O)cc1	.	?	-7%	?	-13%	-7%
COc1ccccc1CNCC(=O)Nc1cc(S(=O)(=O)N2CCOCC2)ccc1Cl	.	21µM*	-3%	-1%	-6%	-7%
Cc1cc[n+]2cc(-c3cccc([N+](=O)[O-])c3)c(-c3cccc([N+](=O)[O-])c3)cc2c1	-1%	-17%	-4%	-2%	-3%	-1%
COc1ccccc1-n1cnc2cc(NC(=O)c3ccco3)ccc21	10µM*	?	-13%	?	-6%	?
SMILES	SMN2 splice enh	ELG1 DNA repair	NPC1 promoter act	FLuc modulator	Rab9 promoter act	ELG1 genotoxic
Clc1cccc(-c2nc(NCCCN3CCOCC3)c3ccccc3n2)c1	-49%	?	1%	-4%	0%	-18%
Cc1ccc(C(=O)NCc2ccc(N(C)C)cc2)cc1NC(=O)c1nsc2ccccc12	.	.	.	-13%	.	.
O=C(O)c1ccccc1COc1ccccc1Cl	26%	?	4%	15µM*	0%	12%
C(=N\N=C\c1ccccc1)/c1ccccc1	7%	?	1%	0.95µM*	21%	11%
CC(=O)Nc1ccc(N=c2cc([N+](=O)[O-])cc(Cl)n2O)cc1	.	-2%	-6%	2%	0%	0%
Cc1cc(C)n2ncc(/C(N)=N/OC(=O)c3ccccc3F)c2n1	.	?	?	12µM*	?	?
COc1ccc([C@H]2CC(=O)C=C(c3cc(F)ccc3F)C2)cc1OC	.	?	-1%	1%	-5%	-1%
C/C(=N/NC(=O)c1cc2ccccc2cc1O)c1ccco1	.	?	2.8µM*	5.4µM*	1.6µM*	?
Cc1ccc(Nc2nc(-c3ccncc3)cs2)cc1	.	?	2.2µM*	0.95µM*	1.3µM*	?
CN(c1cccc(NC(=O)CN(c2cccc(Cl)c2)S(=O)(=O)c2ccccc2)c1)S(C)(=O)=O	.	26µM*	-2%	2%	2%	-10%
O=C(COC(=O)c1c2c(nc3ccccc13)/C(=C\c1cccs1)CCC2)Nc1ccccc1	-54%	15µM*	-31%	3%	-33%	-13%
CN(C)/C=C\C(=C/C(=O)C(F)(F)F)Nc1ccccc1Oc1ccccc1	-33%	?	-2%	5%	-1%	-9%
Cc1ccccc1Nc1nc(N)nc(COC(=O)c2ccc(O)cc2)n1	16%	?	-2%	-11%	16%	2%
COC(=O)Cc1nnc(NC(=O)c2ccccc2)s1	.	19%	5%	-16%	4%	8%
Cc1ccc2cc(/C=C/C(=O)c3ccco3)c(Cl)nc2c1	.	?	?	?	2.5µM*	?
Cc1ccc(Cl)cc1N1CCN(C(=O)C2CCN(c3nnc(-n4cccc4)s3)CC2)CC1	-85%	8.2µM*	-19%	1%	-25%	?
CC(C)Sc1nnc(SCC(=O)NCCCN2CCCC2=O)s1	.	8%	1%	.	2%	-1%
CCn1c(C)csc1=NC(=O)c1ccccc1O	-9%	?	2.8µM*	13µM*	2.8µM*	?
C/C(=N\NC(=O)c1c(C)nc2ccccn12)c1ccco1	10µM*	?	?	?	2.5µM*	?
Brc1ccc(CNc2nc3ccccc3n2CCN2CCCCC2)cc1	.	-3%	-8%	-18%	-4%	-13%
Cc1ccc([C@@H]2[C@@H]3C(=O)N(C)C(=O)[C@@H]3[C@]3(Cc4ccccc4)C(=O)N(Cc4ccccn4)CC(=O)N23)o1	.	15%	-5%	3%	4%	3%
CCCOc1cccc(C(=O)Nc2cccc(NC(=O)c3ccco3)c2)c1	8%	-23%	-3%	17µM*	-6%	-3%
